We go through 40 molecules from PubChem BioAssay (NCATS).

Structures are written as SMILES. Unmarked numbers belong to inactive results.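 How the source made its calls, unless noted: active means compounds whose dose series gives a full or clear partial fitted curve of increased nuclear translocation; inconclusive means weak partial curve or effect only at the top dose; inactive means no dose-dependent translocation response.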 Inconclusive results are not listed.

Glucocorticoid receptor (Homo sapiens), sequence (P04150 whole entry, looked up): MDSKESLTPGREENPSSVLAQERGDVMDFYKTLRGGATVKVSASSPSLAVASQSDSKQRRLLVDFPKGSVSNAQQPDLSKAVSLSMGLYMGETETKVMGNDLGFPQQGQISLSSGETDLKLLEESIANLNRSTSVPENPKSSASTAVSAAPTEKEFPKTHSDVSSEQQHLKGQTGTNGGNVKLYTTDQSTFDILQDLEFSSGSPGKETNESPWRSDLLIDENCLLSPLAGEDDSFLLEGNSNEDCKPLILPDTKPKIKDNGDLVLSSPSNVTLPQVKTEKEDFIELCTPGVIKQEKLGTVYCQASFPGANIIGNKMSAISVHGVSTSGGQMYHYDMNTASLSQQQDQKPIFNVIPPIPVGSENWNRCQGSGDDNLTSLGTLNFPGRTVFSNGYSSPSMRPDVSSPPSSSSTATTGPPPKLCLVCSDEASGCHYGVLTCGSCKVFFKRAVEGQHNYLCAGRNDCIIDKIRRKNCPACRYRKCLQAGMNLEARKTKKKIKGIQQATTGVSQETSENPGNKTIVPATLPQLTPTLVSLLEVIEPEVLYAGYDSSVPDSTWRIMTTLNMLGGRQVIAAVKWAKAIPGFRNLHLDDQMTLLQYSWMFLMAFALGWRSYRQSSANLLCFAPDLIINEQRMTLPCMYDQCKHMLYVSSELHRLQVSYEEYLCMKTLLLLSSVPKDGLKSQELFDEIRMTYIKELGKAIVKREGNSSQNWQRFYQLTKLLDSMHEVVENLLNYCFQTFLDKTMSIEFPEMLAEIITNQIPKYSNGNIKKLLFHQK

Tested on in the first experiment: not listed separately
In words: Stat Signaling Pathway (AID 446; active means well fitted curve in either direction with a large enough effect, not every such curve was filed as active;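 further: ME-180 cervical cancer cells given 40 pM IL-6 alongside compound; SIE-controlled beta-lactamase reporter measured as 460/530 nm FRET emission ratio; on the % scale 0 is the no-effect control and ±100 the full control effect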). The following applies: ME-180 SIE beta-lactamase reporter, IL-6 stimulated, 5 h; at 17.2 µM (top of the series) unless noted. The essentials: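 ME-180 cells carrying a SIE-driven beta-lactamase reporter are stimulated with 40 pM IL-6 for 5 h at 37C in the presence of compound. The 460/530 nm FRET substrate ratio is read after 2.5 h at RT. Data are normalised to 300 pM IL-6 and to 125 nM JAK inhibitor controls.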
`CC1(C)Cc2[nH]c(=S)c(C#N)cc2CO1`: the activity, negative = inhibition was 27.9%. `S=c1nc(-c2ccccc2)[nH]n1-c1ccccc1`: the activity, negative = inhibition was -1.15%. On the same count and under the same terms, for `CCc1nnc(NC(=O)c2c(O)c3c([nH]c2=O)CCCC3)s1` the value was 4.12%; for `O=C(O)c1ccnc(C(=O)O)c1`, 10.5%. On the same count and under the same terms, the same measure for `CC(=O)OCc1c(COC(C)=O)[n+](=O)c2ccccc2n1[O-]`: 0.487%.

Turning to `Cn1nccc1C(=O)Nc1ccccc1C(=O)O`, the activity, negative = inhibition is 4.71%. The same measure, in the same setting: for `Cc1ccc2c(c1)C(CCN)C(=O)N2Cc1ccccc1` (stereo unspecified) the value was 5.36%.

Regarding `CN(C)c1ccc(C=NCCC2(O)CCOC(C)(C)C2)cc1` (stereo unspecified), the activity, negative = inhibition was -0.198%. Same read-out and setting: for `CC1(C)CC(=O)C(CCCN2C(=O)c3ccccc3C2=O)C(=O)C1` the value was 16.7%. Same read-out and setting: the same measure for `COc1cccc(C(=O)N2CCN(S(=O)(=O)Cc3ccccc3)CC2)c1OC`: -3.28%; for `CCOC(=O)c1cc(CC)sc1NC(=O)C1CC1`: -13.8%. Same read-out and setting: the same measure for `Cc1ccc(Cn2ncc3c(N4CCOCC4)ncnc32)cc1`: 3.94%; for `N#C/C(C(=O)NCc1ccccc1)=C1\SC(CCO)C(=O)N1c1ccccc1` (stereo unspecified): -2.91%. For the molecule `COCCOC(=O)c1c(C)nc(SCC(=O)Nc2ccc(C)cc2)c(C#N)c1-c1ccco1`, the activity, negative = inhibition was -18.9%.

Consider `c1ccc(OCc2nn3c(-c4ccco4)nnc3s2)cc1`, for which the activity, negative = inhibition was -4.83%.

With `CCc1ccc(NC(=O)CSC2=C(C#N)C(c3ccco3)C3=C(CCCC3=O)N2)cc1` (stereo unspecified), the activity, negative = inhibition was -16.5%. On the same count and under the same terms, the same measure for `CCCc1cc(=O)oc2c(CN3CCCC3)c(O)ccc12`: 2.68%; for `COc1ccc2[nH]c(C)c(C(=O)CN3CCOCC3)c2c1`: -2.66%; for `Clc1ccc2[nH]c3c(NCCCN4CCOCC4)ncnc3c2c1`: -2.1%. Same read-out and setting: the same measure for `COc1ccc(-c2ncncc2-c2csc(C)n2)c(O)c1`: 0.893%; for `O=C(Nc1ccc(Cl)cn1)C1CCCN1S(=O)(=O)c1ccccc1` (stereo unspecified): -6.7%.

With `N/C(CCCN1CCCCC1)=N/O`, the activity, negative = inhibition is -0.379%.

The next experiment has as its target Glucocorticoid receptor (Homo sapiens) (UniProt P04150). In words: GR-GFP Redistribution (AID 450). Further: potency means the concentration at half of the fitted maximal effect. The following applies: U2OS GR-GFP nuclear translocation, laser cytometry, 2 h; series mostly up to 20.6 µM.
Regarding `COc1ccc(OC)c(C2C(C#N)=C(N)Oc3cc(C)[nH]c(=O)c32)c1` (stereo unspecified), the Potency is more than 20.6 µM. Same read-out and setting: for `Cc1nn(CC(=O)N2CCOCC2)c(=O)c2ccccc12` the value was more than 20.6 µM. Still for that read-out and setting: for `Cc1c(NC(=O)C(CC(=O)O)NCc2ccco2)c(=O)n(-c2ccccc2)n1C` (stereo unspecified) the value was more than 20.6 µM; for `COc1cc(/C=N/n2c(C)nnc2C)cc(OC)c1OC`, more than 20.6 µM. The same measure, in the same setting: the same measure for `CC1(C)Cc2nc(N)c(C(=O)NCCO)cc2CO1`: more than 20.6 µM; for `Cn1cccc1/C=N/n1cnnc1`: more than 20.6 µM; for `COC(=O)COn1c(SCC(=O)OC)nc2ccccc2c1=O`: more than 20.6 µM. Consider `Cc1ccc(C2CC(C(F)(F)F)n3ncc(C(N)=O)c3N2)cc1` (stereo unspecified), for which the Potency was more than 20.6 µM. Turning to `Cc1nc2c(c(=O)n1CC1CCCO1)c1nc3ccccc3nc1n2CCC(C)C` (stereo unspecified), the Potency was more than 20.6 µM. The same measure, in the same setting: the same measure for `CCOc1ccc(NC(=O)c2nn(C)cc2Br)cc1`: more than 20.6 µM; for `COc1cccc(OC)c1C(=O)N1CCN(S(=O)(=O)c2ccc(C)cc2)CC1`: more than 20.6 µM.

Consider `CC(C)=CCC(C)(C)CNC(=O)NC1CCCCC1`, for which the Potency is more than 20.6 µM. Still for that read-out and setting: the same measure for `O=C(O)CCSc1ccc2ccccc2n1`: more than 20.6 µM; for `N#CC1(c2ccccc2)CCC(=NO)CC1` (stereo unspecified): more than 20.6 µM; for `Cc1ccc2[nH]c3c(c2c1)CN(C(=O)CN1CC(C)OC(C)C1)CC3` (stereo unspecified): more than 20.6 µM. With `CCOc1ccc(Br)cc1CC(=O)O`, the Potency was more than 20.6 µM. The same measure, in the same setting: for `Nc1nnnn1N=C1CCCCC1` the value was more than 20.6 µM. On the same count and under the same terms, for `Cn1c(=O)c2c(nc(NCc3ccc4c(c3)OCO4)n2Cc2ccc(F)cc2)n(C)c1=O` the value was more than 20.6 µM; for `CC1(C)Cc2[nH]c(=S)c(C#N)cc2CO1`, more than 20.6 µM. The same measure, in the same setting: for `S=c1nc(-c2ccccc2)[nH]n1-c1ccccc1` the value was more than 20.6 µM.

As for `CCc1nnc(NC(=O)c2c(O)c3c([nH]c2=O)CCCC3)s1`, the Potency was more than 20.6 µM.

For `O=C(O)c1ccnc(C(=O)O)c1`, the Potency was more than 20.6 µM. Still for that read-out and setting: the same measure for `CC(=O)OCc1c(COC(C)=O)[n+](=O)c2ccccc2n1[O-]`: more than 20.6 µM; for `Cn1nccc1C(=O)Nc1ccccc1C(=O)O`: more than 20.6 µM.
